Results published in PubChem BioAssay AID1259418 (Broad Institute, 2018).
Out of some 3,400 compounds screened, about 840 (25%) were called active. Inconclusive results (about 11%) are left out. A selection follows. Measured potencies and affinities stand elsewhere. Unmarked numbers belong to inactive results.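 How the source made its calls: active means fitted half-maximal concentration of signal decrease at or below twice the sample's top tested concentration; inconclusive means flat curve between -70 and -30 percent, or poor fit; inactive means flat within 30 percent, signal rise, or potency above limit.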

experiment: inhibitors of Toxoplasma growth in IFN-γ-primed HeLa – cell-based, ME49Luc, luciferase, 72 h, dose response (AID 1259418); conditions: T. gondii ME49Luc in IFN-y HeLa, stronger effect = lower value, -100% = high-dose IFN-γ control wells; at 19.5 µM unless noted

SMILES | max activity
CCOc1ccc(-c2nc(CN3CCN(C(=O)Nc4ccccc4C(=O)OC)CC3)c(C)o2)cc1 | 6.24% [at 0.16 µM]
COc1cc(CCC(=O)N2CCC3(CC2)Nc2ccc(C)c(C)c2-n2cccc23)cc(OC)c1OC | -12.8% [at 2.6 µM]
O=C(c1ccccc1F)N1CCC2(CC1)Nc1ccc(Cl)cc1-n1cccc12 | -6.53% [at 0.35 µM]
O=C(c1ccc(F)cc1)N1CCC2(CC1)Nc1ccc(Cl)cc1-n1cccc12 | 13.8% [at 0.68 µM]
COc1ccc(-c2nc(NCCc3ccc(SC)cc3)c3ccccc3n2)cc1 | -32.9%
CCOC(=O)CSC1=Nc2ccccc2C2=NC(CC(=O)NCc3ccc(F)cc3)C(=O)N12 (stereo not drawn) | 17.3%
CC(C)C#Cc1ccc([C@H]2[C@@H](CO)N3C(=O)CN(S(=O)(=O)c4ccccc4)C[C@H]23)cc1 | -8.27% [at 10 µM]
CS(=O)(=O)N1CC(=O)N2[C@@H](CO)[C@H](c3ccc(C#Cc4ccc(F)cc4)cc3)[C@@H]2C1 | 11.8% [at 10 µM]
CS(=O)(=O)N1CC(=O)N2[C@H](CO)[C@H](c3ccc(C#CCC4CCCC4)cc3)[C@@H]2C1 | 13.6% [at 10 µM]
CS(=O)(=O)N1CC(=O)N2[C@H](CO)[C@@H](c3ccc(C#CCC4CCCC4)cc3)[C@H]2C1 | 29.5% [at 11 µM]
CC(C)C#Cc1ccc([C@H]2[C@@H](CO)N3C(=O)CN(S(=O)(=O)c4ccccc4)C[C@@H]23)cc1 | 19.2% [at 10 µM]
CS(=O)(=O)N1CC(=O)N2[C@H](CO)[C@@H](c3ccc(Br)cc3)[C@H]2C1 | 27.1%
Cc1ccc(C)c(CSc2ccc(-c3sc(-c4ccc(F)cc4)nc3C)nn2)c1 | -9.1% [at 5 µM]
COc1ccc(-c2nc(NCc3ccccc3OC)c3ccccc3n2)cc1 | -10.7% [at 0.68 µM]
O=C(Nc1ccc(-c2nc(-c3cccc(Br)c3)co2)cc1)Nc1cccc(F)c1 | -13.2% [at 2.6 µM]
COc1ccc(-n2c(C)cc(CNS(=O)(=O)c3ccc4c(c3)CCC(=O)N4)c2C)cc1 | 35.1%
O=C(NCCc1csc(-c2ccccc2)n1)[C@H]1CSCN1S(=O)(=O)c1ccccc1 | 14.6%
Cc1ccccc1S(=O)(=O)N1CSC[C@@H]1C(=O)NCCc1csc(-c2ccccc2)n1 | -13% [at 0.16 µM]
CCS(=O)(=O)N1CSC[C@@H]1C(=O)NCCc1csc(-c2ccccc2)n1 | 7.03% [at 5 µM]
CCc1ccc(S(=O)(=O)N2CSC[C@@H]2C(=O)NCCc2csc(-c3ccccc3)n2)cc1 | -11.2% [at 0.68 µM]
O=C(NCCc1csc(-c2ccccc2)n1)[C@H]1CSCN1S(=O)(=O)Cc1ccccc1 | 17.7% [at 2.6 µM]
O=C(NCCc1csc(-c2ccccc2)n1)[C@H]1CSCN1S(=O)(=O)c1ccc(F)cc1 | 15.5% [at 10 µM]

SMILES | max activity
COc1ccc(-c2nc(N3CCN(c4ccc(C)cc4C)CC3)c3ccccc3n2)cc1 | -12.6% [at 0.16 µM]
COc1ccc(CC(=O)Nc2ccc(-c3nc(-c4cc(C)ccc4C)co3)cc2)cc1 | 17.8% [at 0.16 µM]
COc1ccc(NC(=O)N2CC[C@@H]3[C@H]2c2cc(C4=CCCCC4)ccc2N(C)[C@H]3CO)cc1 | 18.9% [at 0.3 µM]
CN1c2ccc(C3=CCCCC3)cc2[C@@H]2[C@@H](CCN2C(=O)C2CCOCC2)[C@H]1CO | 43.9%
Cc1ccc(-c2coc(-c3ccc(NC(=O)C(C)C)cc3)n2)cc1 | 38.3%
COc1ccc(C)cc1NC(=O)Nc1ccc(-c2nc(-c3cc(C)ccc3C)co2)cc1 | 9.85% [at 0.35 µM]
Cc1cc(C)c2c(=O)n(Cc3nc(-c4cccc(Cl)c4)oc3C)c(=O)n(-c3ccccc3)c2n1 | -9.3% [at 0.16 µM]
COc1ccccc1CNC(=O)CC1N=C2c3ccccc3N=C(SCc3ccccc3F)N2C1=O (stereo not drawn) | 21.2% [at 1.35 µM]
O=C(Cc1cccc(F)c1)Nc1ccc2c(c1)CCC(=O)N2 | -7.77%
O=C(C[C@@H]1CC[C@@H]2[C@H](COC[C@@H](O)CN2C(=O)Nc2cc(Cl)cc(Cl)c2)O1)N1CCOCC1 | 20.4%
COCCO[C@H]1CCN(Cc2c(C)noc2C)[C@H]1Cc1ccccc1 | 11.4%
Cc1ccc(-c2coc(-c3ccc(NC(=O)Cc4cccs4)cc3)n2)c(C)c1 | 116%
COc1cc(OC)cc(C(=O)Nc2ccc(-c3nc(-c4ccccc4)co3)cc2)c1 | -34% [at 1.35 µM]
N#Cc1cccc(-c2ccc3c(c2)[C@H]2[C@H](CCN2C(=O)c2ccccc2F)[C@@H](CO)N3)c1 | 16.6% [at 10 µM]
COc1ccccc1-c1ccc2c(c1)[C@@H]1[C@@H](CCN1S(=O)(=O)c1ccc(C)cc1)[C@H](CO)N2 | 39.6% [at 5 µM]
COc1ccccc1-c1ccc2c(c1)[C@H]1[C@H](CCN1S(=O)(=O)c1ccc(C)cc1)[C@@H](CO)N2 | 38.9%
O=C(c1ccc2c(c1)OCO2)N1CC[C@@H]2[C@H]1c1cc(C#Cc3ccccc3)ccc1N[C@@H]2CO | 33.7% [at 10 µM]
Cc1ccc(S(=O)(=O)N2CC[C@@H]3[C@@H](CO)Nc4ccc(-c5cccc(C(=O)N(C)C)c5)cc4[C@@H]32)cc1 | 30.1% [at 10 µM]
O=S(=O)(c1cccc(F)c1)N1CC[C@@H]2[C@H]1c1cc(C#Cc3ccccc3F)ccc1N[C@@H]2CO | 6.78% [at 0.3 µM]
Cc1ccc(S(=O)(=O)N2CC[C@@H]3[C@H](CO)Nc4ccc(-c5cccc(C(=O)N(C)C)c5)cc4[C@@H]32)cc1 | 26.4% [at 5 µM]
Clc1ccc(-c2nc(N3CCCc4ccccc43)c3ccccc3n2)cc1 | 10.7% [at 0.35 µM]
